The campaign covered roughly 6,200 compounds. About 2,900 (47%) were called active. The set was probably picked from earlier hits. This is one part of the list. Values without a mark were called inactive. Rule as the data show it: active = inhibition above about 50%; inactive = the rest.
experiment: Mycobacterium tuberculosis growth inhibition, primary screen (AID 1259343); settings: inhibition: at 10 µM, stronger effect = higher value; outcome: 10 uM

Row | SMILES | inhibition
1 | Cc1ccc(F)cc1NC(=O)N1CCN(CCCOC(c2ccc(Cl)cc2)c2ccc(Cl)cc2)CC1 | 6.69%
2 | CC(C)c1ccc(NS(=O)(=O)C2CC2)cc1 | 30.9%
3 | c1ccc(Oc2ccc3c(C4CC4)noc3n2)cc1 | 72.8% (active)
4 | O=C(Nc1ccc(Oc2cccnc2)cc1)C1CCN(Cc2cc(Cl)ccc2O)CC1 | 77.8% (active)
5 | Clc1ccc(C2CN(Cc3cc(-c4cccnc4)no3)CCO2)cc1 (stereo unspecified) | 6.33%
6 | O=S(=O)(Nc1ccc(OC(F)F)c(Cl)c1)c1ccc(Cl)c(Cl)c1 | -2.94%
7 | CCOc1ccc(C2CC(c3ccc(F)cc3)=NN2C(=O)CN(C)C2CCCCC2)cc1 (stereo unspecified) | -49.7%
8 | CN(C)CCCNc1ncnc2c1c(-c1ccccc1)cn2-c1ccc(Br)cc1 | 97.2% (active)
9 | CC(Oc1ccc(Cl)cc1Cl)c1nc(-c2ccncc2)no1 (stereo unspecified) | 43.3%
10 | CC1CC1c1ccc(CCC(=O)Nc2ccccn2)o1 (stereo unspecified) | 48.8%
11 | O=C(Cc1cccc(Cl)c1)N1CCOC(COCc2ccccc2F)C1 (stereo unspecified) | 30.4%
12 | O=C(OC(C(=O)Nc1cc(Cl)cc(Cl)c1)c1ccccc1)C1=COCCO1 (stereo unspecified) | 78.7% (active)
13 | S=c1[nH]nc(COc2ccc(Cl)cc2Cl)o1 | 79.7% (active)
14 | Cc1ccc(S(=O)(=O)Nc2ccc(Br)cc2Br)c(C)c1 | 50.7% (active)
15 | O=C(NCC(c1ccco1)N1CCc2ccccc21)C(=O)Nc1ccccc1[N+](=O)[O-] (stereo unspecified) | 5.43%
16 | Clc1ccccc1CSc1nnc(-c2ccc[nH]2)o1 | -6.43%
17 | Cc1cc(N2CCNCC2)nc(-c2ccc(C(F)(F)F)cc2)n1 | 82% (active)
18 | COc1ccc(F)c(-c2cc(C(=O)NC3CC3)ccn2)c1 | 82.8% (active)
19 | O=C(Nc1nccn1CC1CC1)c1cc(F)c(Cl)cc1Cl | 94.8% (active)
20 | CC(C)COC(=O)Nc1ccc2nc(N3CCOCC3)sc2c1 | 27.4%
21 | CCOc1ccc2ccccc2c1C(=O)Nc1cc(C)nn1-c1nc(CC)cc(=O)[nH]1 | 101% (active)
22 | O=S(=O)(Nc1ccc(Cl)cc1F)c1ccc(Br)cc1Cl | 71% (active)
23 | O=C(CCc1cccs1)N1CCN(CC2CCCO2)CC1 (stereo unspecified) | -26.7%
24 | CC(C)N1CCc2c(sc(NC(=O)C3CC3)c2-c2nc3ccccc3s2)C1 | 0.31%
25 | CC1Cc2cc(-c3cc(CC(=O)NCCC4=CCCCC4)no3)ccc2O1 (stereo unspecified) | 73.2% (active)
26 | O=C1C(=Cc2ccc(OC(F)F)cc2OC(F)F)Oc2cc(O)ccc21 | 56.9% (active)

Row | SMILES | inhibition
27 | Cc1cc(Oc2ccc(C(=O)O)cn2)ccc1C(C)C | 59.3% (active)
28 | O=c1ccc(-c2ccccc2)nn1Cc1cccc(Cl)c1 | 92.4% (active)
29 | CC(Sc1nnc(-c2ccc(Br)cc2)o1)C(N)=O (stereo unspecified) | 86% (active)
30 | CCCc1nc(C(=O)N2CCOC(c3ccc(Cl)cc3)C2)cs1 (stereo unspecified) | 28.4%
31 | Cc1nc2cc(OCc3cc(C(=O)NCc4cc(F)ccc4C)no3)ccc2s1 | 22.2%
32 | CCc1nc2c(OCCOc3ccc(F)cc3)cccn2c1N(C)C(=O)c1ccccc1F | 45.2%
33 | Cc1cc(Cl)ccc1C(=O)C1CCCN(Cc2ccc(C#CCCO)cc2)C1 (stereo unspecified) | 77.5% (active)
34 | Cc1cccn2c(=O)nc(SC/C=C/c3ccccc3)nc12 | 7.88%
35 | c1coc(-c2cc(CSc3nnc(Cc4cccs4)n3C3CC3)no2)c1 | -54.4%
36 | CN1CC2([N+](=O)[O-])C=C(Oc3ccc(F)cc3)CC([N+](=O)[O-])(C1)C2 (stereo unspecified) | 94.6% (active)
37 | COC(=O)C(=O)N1CCC(c2nc(-c3ccc(Cl)cc3)no2)CC1 | 20.8%
38 | CSc1cccc(NC(=O)c2cc(=O)c(OCc3ccc(F)cc3)c[nH]2)c1 | 85.5% (active)
39 | c1cc2c3c(cccc3c1)/C(=N/OCC1CO1)C2 (stereo unspecified) | 101% (active)
40 | C(=NNc1nc2ccccc2[nH]1)c1c(-c2ccccc2)[nH]c2ccccc12 | 28.8%
41 | CC1(C)CC2CC(C)(CN2C(=O)c2cc3c(s2)CCCC3)C1 (stereo unspecified) | 47.7%
42 | Clc1cccc(Cl)c1CSc1nnc(-c2ccc3c(c2)OCO3)o1 | 63.3% (active)
43 | COc1ccc(Br)c(Cn2c(C)c(C(=O)NCc3ccccc3C(F)(F)F)sc2=O)c1 | 58.8% (active)
44 | COc1ccc(-c2cc(CNC(=O)C3CC3)no2)cc1 | 30.7%
45 | CCCCN(C(=O)c1nc2nccc(C)n2n1)c1ccccc1 | -8.51%
46 | CC1(C)OC(=O)C(=C2C3C4CC5C2C2C3CC4C52)C(=O)O1 (stereo unspecified) | 35.6%
47 | COC(=O)C1=C(NC(=O)c2cccs2)CCS1 | -17.8%
48 | CS(=O)(=O)c1nnnn1-c1ccccc1Cl | 95.7% (active)
49 | O=C(Nc1ccc(Br)cc1)c1cc(Br)cc(Br)c1O | 101% (active)
50 | Cc1cccc(-c2nnc(C(C)Oc3ccccc3C#N)o2)c1 (stereo unspecified) | 23.4%
51 | CCOc1ccc(NC(=O)c2cncc(Br)c2)cc1F | 44.8%
52 | COc1ccc(Oc2ccc(CNCc3ccc(C)s3)cn2)cc1 | 78.2% (active)

Row | SMILES | inhibition
53 | Cc1nc(C)c(CN2CCC(C(=O)Nc3ccc(Oc4ccccc4F)cc3)CC2)nc1C | 82.5% (active)
54 | CC1CCN(Cc2ncc(-c3ccccc3)o2)C2CCCCC12 (stereo unspecified) | 72.5% (active)
55 | Cc1ccc(C)c2c3c([nH]c12)-c1nonc1CC3 | 34.5%
56 | O=C(c1ccc2c(c1)OCCO2)N1CCOC(CCc2ccccc2)C1 (stereo unspecified) | 39.8%
57 | CC(C)c1ccc(-n2nnnc2SCC(N)=O)cc1 | 32.2%
58 | O=c1[nH]c2cc(Cl)ccc2c(O)c1-c1ccc(Oc2ccccc2)cc1 | 17.5%
59 | N#Cc1cc(F)c(NCc2ccc(F)cc2)c(F)c1 | 69.3% (active)
60 | FC(F)(F)c1ccnn1-c1nc(-c2ccc(Br)cc2)cs1 | 16.4%
61 | NC(c1csc(Nc2nncc3ccccc23)n1)C1CCCCC1 (stereo unspecified) | 97.4% (active)
62 | C=CCc1c(C)nc2c(-c3cccc(Cl)c3)c(C)[nH]n2c1=O | 99.8% (active)
63 | CCN(CC)CCNC(=O)c1cc(NC(=O)Nc2cccc(Br)c2)ccc1N1CCCCC1 | 39.5%
64 | O=C(Nc1ccc(C(F)(F)F)cc1Cl)c1cc([N+](=O)[O-])[nH]n1 | 102% (active)
65 | COC1CCN(c2ccc(-c3nc(CCCc4ccccc4)no3)cn2)CC1 | 51.1% (active)
66 | CNC(=O)c1cnc(/C=C/C2=Cc3cc(Cl)ccc3OC2)s1 | 11.2%
67 | O=[N+]([O-])c1cccnc1Oc1ccc(Oc2ccccc2)cc1 | 94.5% (active)
68 | CC(C)(CC(=O)O)CC(=O)N1CCC2(CC1)OCc1cc(-c3ccc(C(F)(F)F)cc3)ccc1O2 | 58% (active)
69 | Cc1cnn(CCc2nc(-c3cc(Br)cs3)no2)c1 | 36.5%
70 | Clc1cccc(C2Nc3cccc4cccc(c34)N2)c1Cl | 97.7% (active)
71 | Cn1c(=S)[nH]c2c(-c3ccccc3)csc2c1=O | 20.9%
72 | CC(C)CCNc1nc(C(=O)OC(C)C(N)=O)cs1 (stereo unspecified) | 20.4%
73 | COc1ccc2c(c1)CCC1C2CC[C@@]2(C)C1CC[C@@H]2O (stereo partly specified) | 46%
74 | O=C(NCCc1ccco1)c1ccc(C2SCCS2)cc1 | 77.9% (active)
75 | CN(c1ccccc1)c1nnc(C(O)c2cc(F)c(F)c(F)c2)s1 (stereo unspecified) | 69.1% (active)
76 | c1ccc2c(c1)[I+]c1ccccc1-2 | 101% (active)
77 | COc1cc(NC(=O)c2ccc(N3CCC(C)=N3)cc2)cc(OC)c1 | 71% (active)
78 | CCn1c(=S)[nH]c2scc(-c3cccs3)c2c1=O | 98.8% (active)

Row | SMILES | inhibition
79 | Cc1cc(=O)[nH]c(-n2nc(C3CC3)cc2NC(=O)c2ccc(F)c(F)c2)n1 | 99.9% (active)
80 | Cn1c(=NN=CC(Cl)=Cc2ccccc2)sc2ccccc21 | 88.7% (active)
81 | CCOc1ccc(NC(=O)CCSc2nnc(C)s2)cc1 | 91.3% (active)
82 | c1csc(-c2noc(CN3CCc4sccc4C3)n2)c1 | 46.9%
83 | CCN1CCc2c(sc(NC(=O)C3CC3)c2-c2nc3ccccc3s2)C1 | 36%
84 | Cc1cnn(C2CN(c3ccc(S(=O)(=O)C(F)(F)F)cc3)C2)c1 | 84.2% (active)
85 | COc1ccc(NC(=O)c2sc(=O)n(Cc3ccccc3)c2C)cc1 | 5.9%
86 | C=CCN=c1scc(-c2ccc(Cl)c(Cl)c2)n1N=Cc1cccnc1 | 68.1% (active)
87 | COc1ccccc1NC(=O)c1ccc2noc(-c3ccccc3)c2c1 | 42.1%
88 | C=Cc1ccc(Cn2cc(C(=O)NCc3ccco3)sc2=O)cc1 | 7.16%
89 | O=C1OC2(CCCCC2)OC(=O)C1=CNc1ccc2ccccc2c1 | 48.9%
90 | COc1ccc(NC(=O)c2sc(=O)n(CCOc3ccc(F)cc3)c2C)cc1OC | 27.4%
91 | COc1cccc(CNC(=O)c2ccc(-c3ccc(F)cc3)s2)c1 | inactive
92 | CCCCCOc1ccc(C(=O)N2CCC(O)(c3ccccc3)CC2)cc1OCCCCC | 35.2%
93 | O=C1N(c2ccccc2)C(c2ccco2)C1(F)F (stereo unspecified) | 40.3%
94 | CC(C)CSc1nnc(C2CCCCC2)o1 | -1.92%
95 | O=C(NC1CCC(c2ccccc2)CC1)c1n[nH]c2ccccc12 (stereo unspecified) | 25.1%
96 | N#CC(c1ccc(Cl)cc1Cl)c1cnnc2ccccc12 (stereo unspecified) | -8.73%
97 | COc1cccc(Nc2nccc3c2cc(-c2ccccc2)n3C)c1 | 87.3% (active)
98 | O=C(COc1ccc(Cl)c2ccccc12)NCC(F)(F)F | 17.8%
99 | CC(C)c1ccc(NC(=O)CCN2CCN(CC3CCCO3)CC2)cc1 (stereo unspecified) | 83.5% (active)
100 | Nc1nccnc1C(=O)NCCSCc1ccsc1 | -5.01%
101 | c1ccc(CCc2nc(-c3ccncc3)no2)cc1 | inactive
